# Data as given in PubChem BioAssay (NCATS).
# “And” between values parts separate entries of the source, which are not always exact repeats. Equal values may be shown once. Results filed as inconclusive are left out. A call without a number means that no potency is given here. Unmarked numbers belong to inactive results. The source made the active and inactive calls. Unless noted, the call rests on the fitted dose curve; in most records, active means well fitted curve in the direction sought with a large enough effect; inconclusive means small, poorly fitted or top-dose-only effect, or another doubt; inactive means no such curve, though single readings can be large; an effect the other way counts as inactive or inconclusive.
# What was measured:
# [1] = target: Cellular tumor antigen p53 (Homo sapiens) (UniProt P04637); assay: Primary qHTS for small molecule compounds that upregulate eGFP-tagged delta133p53alpha (in N-terminal) cells. (AID 2060322); details: NCI-H358 eGFP-delta133p53alpha fluorescence, 24 h; activation: stronger effect = higher value; further: series mostly up to about 56 µM; nearly all actives have a fitted effect of over 75% in size
# Sequence of Cellular tumor antigen p53 (Homo sapiens) (P04637 whole entry, looked up): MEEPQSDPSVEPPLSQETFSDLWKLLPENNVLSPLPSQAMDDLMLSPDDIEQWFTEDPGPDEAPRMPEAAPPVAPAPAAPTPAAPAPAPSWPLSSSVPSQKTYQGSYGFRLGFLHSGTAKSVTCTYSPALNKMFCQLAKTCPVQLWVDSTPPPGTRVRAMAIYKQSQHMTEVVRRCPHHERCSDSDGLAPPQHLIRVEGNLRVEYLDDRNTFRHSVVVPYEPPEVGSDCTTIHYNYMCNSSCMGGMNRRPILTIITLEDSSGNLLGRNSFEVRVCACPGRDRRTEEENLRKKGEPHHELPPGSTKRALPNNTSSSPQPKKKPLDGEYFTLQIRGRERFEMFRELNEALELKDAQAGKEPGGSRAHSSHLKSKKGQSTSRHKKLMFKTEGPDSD
# In short: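 NCI-H358 cells pre-induced 24 h with 10 ng/ml doxycycline to express N-terminal eGFP-delta133p53alpha, then dosed 24 h at 37C without doxycycline; fixed, Hoechst-stained, GFP intensity by laser scanning cytometry, normalized to DMSO (0%) and 57.5 uM 5-azacytidine (100%).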
# [2] = target: Cellular tumor antigen p53 (Homo sapiens) (UniProt P04637); assay: Primary qHTS for small molecule compounds that upregulate eGFP-tagged delta133p53alpha (in C-terminal) cells. (AID 2060324)
# In short: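 In this qHTS, GFP-tagged delta133p53alpha levels are measured in fixed NCI-H358 cells after 24 h compound exposure at 37 °C. The cells are pre-induced with 100 ng/ml doxycycline, and signal is normalized to DMSO-treated wells as 0%.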
# [3] = target: Aldehyde dehydrogenase, mitochondrial (Homo sapiens) (UniProt P05091); assay: qHTS for Inhibitors of the Aldehyde Dehydrogenase Family (ALDH2) Validation screens (AID 2061302; active means well fitted inhibition curve with a large enough effect; title and protocol of this record describe different tests)
# [4] = target: Retinaldehyde dehydrogenase 3 (Homo sapiens) (UniProt P47895); assay: qHTS for Inhibitors of the Aldehyde Dehydrogenase Family (ALDH1A3) Validation screen (AID 2061312); further: nearly all actives have a fitted effect of over 45% in size
# [5] = BET inhibitor-based combinations targeting novel dependencies in MECOM-rearranged (r) AML: SET-2 cell line (AID 2202231); details: SET-2 AML cells viability, CellTiter-Glo luminescence, 48 h; viability: stronger effect = lower value, concentration not given here; further: nearly all actives have a fitted effect of over 35% in size; further: potency means the concentration at half of the fitted maximal effect
# In short: (§1)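 AML cell lines seeded at 500 cells/well, treated with 11-point dose curves for 48 h. Viability by CellTiter-Glo luminescence, normalised to DMSO and empty wells; activity expressed as AUC and per-cell-line Z-transformed AUC.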
# [6] = BET inhibitor-based combinations targeting novel dependencies in MECOM-rearranged (r) AML: OCI-AML3 cell line (AID 2202232); details: Potency: OCI-AML3 viability; further: nearly all actives have a fitted effect of over 35% in size; further: potency means the concentration at half of the fitted maximal effect
# In short: as §1
# [7] = BET inhibitor-based combinations targeting novel dependencies in MECOM-rearranged (r) AML: MV-4-11 cell line (AID 2202233); further: nearly all actives have a fitted effect of over 45% in size; further: potency means the concentration at half of the fitted maximal effect
# In short: (§2)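 Cells at 500/well were exposed for 48 hr to MIPE v5.0 drugs as 11-point dose curves. Viability was read by CellTiter-Glo luminescence and normalized to DMSO and empty-well controls. Activity was expressed as AUC and per-cell-line Z-AUC.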
# [8] = BET inhibitor-based combinations targeting novel dependencies in MECOM-rearranged (r) AML: HNT-34 cell line (AID 2202234); further: nearly all actives have a fitted effect of over 35% in size; further: potency means the concentration at half of the fitted maximal effect
# In short: as §2
# [9] = BET inhibitor-based combinations targeting novel dependencies in MECOM-rearranged (r) AML: UCSD-AML1 cell line (AID 2202235); further: nearly all actives have a fitted effect of over 40% in size; further: potency means the concentration at half of the fitted maximal effect
# In short: as §2
# [10] = BET inhibitor-based combinations targeting novel dependencies in MECOM-rearranged (r) AML: AML-191 cell line (AID 2202236; further: nearly all actives have a fitted effect of over 35% in size)
# In short: as §1
# [11] = BET inhibitor-based combinations targeting novel dependencies in MECOM-rearranged (r) AML: AML-194 cell line (AID 2202237; further: nearly all actives have a fitted effect of over 40% in size)
# In short: as §1
Compound,activation [1],Potency [2],Potency [3],Potency [4],viability [5],Potency [6],Potency [7],Potency [8],Potency [9],Potency [10],Potency [11],Potency [5]
Cc1ccc([N+](=O)[O-])cc1S(=O)(=O)N(C)C,-2.98%,inactive,inactive,inactive,,,,,,,,
CN1CCN(C2Cc3ccccc3Sc3ccc(Cl)cc32)CC1 (stereo not drawn),-14.1%,inactive,inactive,inactive,,,,,,,,
Nc1nc(Cl)nc2c1ncn2[C@@H]1O[C@H](COP(=O)(O)OP(=O)(O)OP(=O)(O)O)[C@@H](O)[C@H]1O,-39.8%,inactive,inactive,inactive,,,,,,,,
NCCCCCC(=O)O,2.82% and -3.41%,inactive,inactive,inactive,112%,0.0037 µM (active),inactive,inactive,inactive,inactive,inactive,
O=C1/C(=C/c2ccsc2)CC/C1=C\c1cccs1,14.3%,inactive,inactive,inactive,,,,,,,,
COc1ccc2c(c1)c(CC(=O)O)c(C)n2C(=O)c1ccccc1,-16.8%,inactive,inactive,inactive,,,,,,,,
CNC[C@H](O)c1ccc(O)c(O)c1,2.51% and 2.46% and 10.6%,inactive,inactive,inactive,103%,inactive,,inactive,inactive,inactive,inactive,
NCCCCNCCCN,-3.21% and -16.4%,inactive,inactive,inactive,,,10.5 µM (active),23.5 µM (active),,,,18.6 µM (active)
COc1cc(SC)ccc1C(=O)N1CCC(Cc2ccccc2)CC1,14.6%,inactive,inactive,inactive,97%,inactive,20.9 µM (active),,inactive,inactive,inactive,
O=C1N(c2ccccc2)c2ccccc2C1(Cc1ccncc1)Cc1ccncc1,10.9% and -8.78% and -29%,inactive,inactive,inactive,104%,inactive,inactive,,inactive,inactive,inactive,
CC(C)(C)NCC(O)c1ccc(O)c(CO)c1 (stereo not drawn),-7.9% and 9.21% and -24.1%,inactive,inactive,inactive,115%,inactive,inactive,inactive,inactive,inactive,inactive,
NC(=O)c1ccc2[nH]ccc2c1,3.04%,inactive,inactive,inactive,107%,,inactive,inactive,inactive,inactive,,
NC(=O)c1ncn([C@@H]2O[C@H](CO)[C@@H](O)[C@H]2O)n1,6.69% and -41.3%,inactive,inactive,inactive,,,23.5 µM (active),16.6 µM (active),18.6 µM (active),,,20.9 µM (active)
CC12CC3CC(C)(C1)CC(N)(C3)C2,-20.9% and 13.4% and -0.343%,inactive,inactive,inactive,110%,inactive,inactive,inactive,inactive,inactive,inactive,
NC(=O)c1cnccn1,-1.69% and -18.4% and -16.9%,inactive,inactive,inactive,105%,inactive,inactive,inactive,inactive,inactive,inactive,
CN(CCOc1ccc(NS(C)(=O)=O)cc1)CCc1ccc(NS(C)(=O)=O)cc1,-5.08% and 6.34% and 4.63%,inactive,inactive,inactive,110%,inactive,inactive,,inactive,inactive,inactive,
Cc1cnc(C(=O)NCCc2ccc(S(=O)(=O)NC(=O)NC3CCCCC3)cc2)cn1,-31.3% and -14.1% and 0.362%,inactive,inactive,inactive,105%,inactive,inactive,inactive,,inactive,inactive,
OC(CCN1CCCCC1)(c1ccccc1)C1CC2C=CC1C2 (stereo not drawn),-27.6% and 6.19% and -26.9%,inactive,inactive,inactive,97.6%,,23.5 µM (active),inactive,inactive,inactive,inactive,
COc1ccc2[nH]cc(CCNC(C)=O)c2c1,4.42% and -13.4% and -16.3%,inactive,inactive,inactive,124%,inactive,inactive,inactive,,inactive,inactive,
